Bioassay records from PubChem.
The list is not random: actives were taken first. Their share in the collection is about 19%.
HT1080NT lethal: qHTS for induction of synthetic lethality in tumor cells producing 2HG: qHTS for the HT-1080-NT fibrosarcoma cell line | Potency, µM (titrated, usually from 46.1 µM), most hits filed as cytotoxic | 1.6% of 360,000 active | HT-1080-NT fibrosarcoma viability, CellTiter-Glo ATP luminescence, 48 h;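 also: NT is the 2HG producing partner of a matched IDH1 knockdown line; nearly all actives have a fitted effect of over 55% in size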
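Luminescent CellTiter-Glo readout after 48 hours of compound exposure at 37 degrees C defined viability of HT-1080-NT cells. Activity was normalized to DMSO wells and cell-free media wells; concentration-response curves were fitted and assigned curve classes.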
IL1B secr inh: qHTS for Inhibitors of Inflammasome Signaling: IL-1-beta AlphaLISA Primary Screen | AID 743279, 2014 | activity change, % at 57.5 µM | THP-1 LPS/ATP IL-1B secretion, AlphaLISA, 16 h; active compounds read low | 4.7% of 360,000 active; in the data active = activity change below about -50%; inconclusive = mostly about -30% to -49%
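THP-1 cells pretreated 1 hr with compounds (up to 57.5 uM final), then stimulated with LPS (250 ng/mL final) plus ATP (1.25 mM final); secreted IL-1B measured by AlphaLISA after 16 hr, decreased signal indicating inhibition.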
HT1080 IDH1KD tx: qHTS for induction of synthetic lethality in tumor cells producing 2HG: qHTS for the HT-1080-IDH1KD cell line | HT-1080 IDH1 knockdown viability, ATP luminescence, 48 h | Potency, µM (top dose mostly 46.1 µM), actives largely listed as cytotoxic | 2% of 360,000 active | AID 686971, 2013
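Viability of IDH1-knockdown HT-1080 fibrosarcoma cells was assessed by CellTiter-Glo after 48 h at 37 °C with titrated compound; concentration-effect curves were classified by fit quality and response size.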
DT40 TDP1 CPT: qHTS for Inhibitors of human tyrosyl-DNA phosphodiesterase 1 (TDP1): qHTS in cells in presence of CPT | 12% of 420,000 active | chicken DT40 Tdp1-/-;hTDP1 cells + 20 nM CPT, ATP luminescence, 48 h | Potency, µM (top dose mostly 46.2 µM), usual class: inhibitors; also: nearly all actives have a fitted effect of over 55% in size
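Chicken DT40 Tdp1-/- cells complemented with human TDP1, 400 cells/well, exposed to compounds plus 20 nM camptothecin for at least 48 h at 37 C; viability read as ATP content by CellTiter-Glo luminescence.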
DT40 TDP1 no CPT: qHTS for Inhibitors of human tyrosyl-DNA phosphodiesterase 1 (TDP1): qHTS in cells in absence of CPT; DT40 Tdp1-/- hTDP1 cells, no CPT, ATP luminescence, 48 h; Potency, µM (doses to about 46.2 µM), usual class: inhibitors; 15% of 420,000 active; AID 686978, 2013; also: nearly all actives have a fitted effect of over 55% in size
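A cellular qHTS used chicken DT40 cells lacking endogenous Tdp1 but carrying stably transfected human TDP1. Compounds were applied without camptothecin, and cell growth kinetics were judged by ATP-dependent luminescence after ≥48 hr.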
Hits are given with their value; 0 = inactive; ? = inconclusive; - = no result given. Unless noted, calls follow the shape of the dose curve; as a rule, active = well fitted curve in the direction sought with a large enough effect; inconclusive = small, poorly fitted or top-dose-only effect, or another doubt; inactive = no such curve, though single readings can be large; an effect the other way counts as inactive or inconclusive.

SMILES	HT1080NT lethal	IL1B secr inh	HT1080 IDH1KD tx	DT40 TDP1 CPT	DT40 TDP1 no CPT
Cc1c(Cl)cccc1NC(=O)CN1C(=O)C(C)N=C(c2ccccc2)c2ccccc21 (stereo not drawn)	-	-	-	0	23µM
CCCNC(=O)N1[C@H]2CC[C@@H]1C(C(=O)OC)=C(c1ccc(OC(F)(F)F)cc1)C2	0	0	0	?	15µM
CN1C(=O)c2ccccc2Sc2ccc(NC(=O)c3ccc(C(F)(F)F)cc3)cc21	-	-	-	4.6µM	2.9µM
COC(=O)C1=C(c2ccc(F)cc2OCc2ccccc2)C[C@@H]2CC[C@H]1N2C(=O)NCc1ccc([N+](=O)[O-])cc1	0	-58	0	?	?
COC(=O)C1=C(c2ccc(OC(F)(F)F)cc2)C[C@@H]2CC[C@H]1N2C(=O)NCCOc1ccccc1	0	?	0	23µM	18µM
COc1ccc(C(c2nnnn2-c2ccc(OC)cc2)N2CCC(n3c(=O)[nH]c4ccccc43)CC2)cc1 (stereo not drawn)	?	?	?	18µM	9.2µM
CCOC(=O)C1(CCc2ccccc2)CCN(Cc2csc(C(C)=O)c2)CC1	?	0	?	?	?
CCCNC(=O)N1[C@H]2CC[C@@H]1C(C(=O)OC)=C(c1ccccc1)C2	0	0	0	0	-
COc1ccc2c(c1OC)CN1CCc3cc4c(cc3C1C2)OCO4 (stereo not drawn)	0	0	0	20.6µM	?
CCN(c1ccccc1)S(=O)(=O)c1cccc(C(=O)NCc2cccnc2)c1	0	0	0	?	?
CCCOc1ccc(N2C(=O)CC(N3CC=C(c4ccccc4)CC3)C2=O)cc1 (stereo not drawn)	0	0	0	0	?
O=C1CC(N2CC=C(c3ccccc3)CC2)C(=O)N1c1ccc(F)cc1 (stereo not drawn)	0	0	0	14.6µM	18.4µM
N#CCCn1cc(C(=O)Nc2ccccc2Br)c(-c2ccc([N+](=O)[O-])cc2)n1	0	0	0	0	?
COc1ccc(-n2c(-c3ccccc3Br)nc3ccccc3c2=O)cc1	?	0	0	?	21µM
COc1cccc(CSc2nc(-c3ccccc3OC)nc3c2Cc2c(CO)cnc(C)c2O3)c1	-	-	-	5.8µM	3.7µM
CN1c2cc(O)c(N=NC(N)=O)cc2CC1S(=O)(=O)O (stereo not drawn)	-	-	-	0	?
Cc1onc(-c2ccccc2Cl)c1C(=O)NCc1ccc2c(c1)cc(C)n2C	0	0	0	?	6.51µM
CCc1ccc(OCC(=O)N2CCN(Cc3ccc4c(c3)OCO4)CC2)cc1	0	0	0	0	?
Cc1ccc(C(=O)N[C@@H](C)CN2C3=NC[C@@H](Cc4ccccc4)N3C[C@H]2Cc2ccc(O)cc2)cc1Br	?	0	?	6.51µM	7.31µM
C=CCn1c(=O)c(C(=O)NCc2ccccc2)c(O)c2ccccc21	0	0	0	?	?
C/C=C(/C)C(=O)OC1CC[C@]2(C)C3CCC4[C@]5(O)CC(O)[C@]6(O)C(CN7CC(C)CCC7[C@]6(C)O)[C@]5(O)C[C@@]42O[C@]13O (stereo partly drawn)	-	-	-	0	0
COC(=O)C1=C(c2ccc(F)cc2OCc2ccccc2)C[C@@H]2CC[C@H]1N2C(=O)NCCCc1ccccc1	0	0	0	26µM	?
CCOC(=O)C1(C)CCN1C(=O)c1cc(OC)c(OC)c(OC)c1 (stereo not drawn)	0	0	0	?	?
CC(C)NS(=O)(=O)c1ccc(OCC(=O)N2CCN(Cc3ccc4c(c3)OCO4)CC2)c(Cl)c1	?	0	?	16.4µM	18.4µM
C=C[C@@H]1C2=CCOC(=O)C2=CO[C@H]1O[C@@H]1O[C@H](CO)[C@@H](O)[C@H](O)[C@H]1O	0	0	0	0	0
SMILES	HT1080NT lethal	IL1B secr inh	HT1080 IDH1KD tx	DT40 TDP1 CPT	DT40 TDP1 no CPT
COc1ccc2c(c1O)-c1c(OC)c(OC)cc3c1[C@H](C2)N(C)CC3	?	0	0	0	0
Nc1nc(N)c2nc(CNc3ccc(C(=O)N[C@@H](CCC(=O)O)C(=O)O)cc3)cnc2n1	-	-	-	?	16.4µM
C[C@]12CC[C@@H](O)CC1=CC(=O)C1C2CC[C@]2(C)C(=O)CCC12 (stereo partly drawn)	0	0	0	?	?
Clc1cccc(/C=N\Nc2nccs2)c1	0	0	0	15µM	4.6µM
COc1ccc(-n2ncc(C(=O)N3CCN(c4cc(C)ccc4C)CC3)c2C2CCN(C(=O)OC(C)(C)C)CC2)cc1	-	-	-	21µM	15µM
NC(=O)c1c(NC(=O)c2ccc(S(=O)(=O)N(CCCl)CCCl)cc2)sc2c1CCCCC2	0	0	0	10µM	15µM
Fc1ccccc1CSc1ncnc2c1ncn2C1CCCO1 (stereo not drawn)	0	0	?	0	?
COc1ccc(F)cc1C(=O)C1CCCN(Cc2ccc(O)cc2)C1 (stereo not drawn)	0	0	0	0	0
O=P(Nc1ccccc1)(Nc1ccccc1)Oc1cccc(Cl)c1	?	0	?	?	?
CCOC(=O)[C@]12Cc3cc(Cl)ccc3[C@H]1N(C1CCCCC1)C(=O)c1cc(OC)ccc12	2.3µM	-110	1.8µM	0.52µM	0.52µM
C=CCNC(=O)c1c(N)n(CCN2CCOCC2)c2nc3ccccc3nc12	?	?	0	0	0
O=c1c2ccccc2[nH]c(=S)n1-c1cccc(C(F)(F)F)c1	0	0	0	0	?
COc1cc(NC(=O)CN2C3CCC2CC(O)(c2cccnc2)C3)cc(OC)c1 (stereo not drawn)	0	0	0	0	0
COCCNC(=O)CN1C(=O)C(C)N=C(c2ccccc2)c2cc(Cl)ccc21 (stereo not drawn)	0	0	0	0	0
CC(=O)O[C@@H]1/C=C/[C@](C)(O)C[C@@H](C)C/C=C/[C@H]2[C@H](O)C(C)=C(C)[C@H]3[C@H](Cc4ccccc4)NC(=O)[C@@]123	2.59µM	0	?	0.581µM	0.581µM
COc1ccccc1CCNC1CCCC(C)C1 (stereo not drawn)	0	0	0	0	?
CCCNC(=O)N1[C@H]2CC[C@@H]1C(C(=O)OC)=C(c1cccc(OC)c1OC)C2	0	0	0	0	0
CCOC(=O)c1cccc(C2=C(CNC(=O)c3nccs3)[C@H]3CC[C@@H](C2)N3Cc2ccccc2)c1	0	0	0	15µM	23µM
CCCCCCn1c(O)c(C=Nc2ccccc2N2CCOCC2)c(=O)[nH]c1=S	0	0	0	?	14.6µM
